Shown is part of a subset that was picked to be rich in hits.
CBX7 AlphaScr – CBX7 chromodomain binding inhibitors, primary screen, biochemical, AlphaScreen | Chromobox protein homolog 7 (Homo sapiens), O95931 | normalised signal (fraction of DMSO) (concentration not given with the values) | AlphaScreen His6-CBX7 / biotin-H3K27me3 peptide binding; active compounds read low | 66,000 compounds, 1.1% hits; in the data active means normalised signal below about 0.5
Target sequence (O95931 whole entry, looked up): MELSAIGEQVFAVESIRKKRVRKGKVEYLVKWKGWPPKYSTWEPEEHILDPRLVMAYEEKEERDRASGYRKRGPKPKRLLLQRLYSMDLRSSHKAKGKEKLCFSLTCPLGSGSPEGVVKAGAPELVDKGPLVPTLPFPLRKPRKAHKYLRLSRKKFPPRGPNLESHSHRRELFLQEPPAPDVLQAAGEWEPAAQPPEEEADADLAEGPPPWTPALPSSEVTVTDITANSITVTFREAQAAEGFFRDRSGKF
Of the large screens only hits and unclear results are named; the others gave an inactive call.

CCOc1ccc(-c2cnc3ccccc3n2)cc1	none
Cc1cccc(C)c1Nc1c(-c2ccccn2)nc2ccccn12	CBX7 AlphaScr 0.23
COC(=O)c1c[nH]n2c(NC3CCCCC3)c(-c3cccc(Br)c3)nc12	none
Cc1nc2c(C(=O)O)c[nH]n2c(=O)c1Cc1ccccc1Cl	none
O=C(O)C1CCN(c2nc3cc(Br)ccc3s2)CC1	none
CC(=O)Nc1nc(C)c(-c2csc(Nc3ccc(N)cc3)n2)s1	CBX7 AlphaScr 0.47
COc1ccc(NC(=O)Cn2c(C)cc3ccccc3c2=O)cc1OC	none
COc1ccc(-c2cc(C(=O)NC3CCCC3)no2)cc1	none
Cc1nn(-c2ccccc2)c2[nH]c(C(=O)NCc3ccccc3)cc(=O)c12	none
COc1cc2c(C(=O)N(C)CCc3ccccn3)cn(CC(C)C)c(=O)c2cc1OC	none
CCOC(=O)CNS(=O)(=O)c1ccc2[nH]cc(C(=O)O)c(=O)c2c1	none
FC(F)(F)c1nc2ccccc2nc1N1CCN(c2ccccn2)CC1	none
O=C(CCCN1C(=O)c2cccnc2C1=O)Nc1cccc(Cl)c1	none
CN(C)C(=O)c1nnc(Cc2ccc(Cl)cc2)o1	none
CCCCNC(=O)Cn1ncc2ccsc2c1=O	none
O=C(Nc1nccs1)c1ccc(S(=O)(=O)N2CCOCC2)cc1	none
O=C1c2cccnc2C(Nc2ccc(F)c(Cl)c2)N1Cc1ccc(F)cc1 (stereo unspecified)	none
CCn1c(=O)cc(OCC(=O)NCc2ccc(F)cc2Cl)c2ccccc21	none
Cc1cccc2nc(-c3ccccn3)c(Nc3ccccc3)n12	CBX7 AlphaScr 0.00532
COc1ccccc1N1CCN(c2ncnc3ccccc23)CC1	none
O=C(Nc1nnc(-c2ccc(Cl)s2)o1)c1ccc(S(=O)(=O)N2CCOCC2)cc1	CBX7 AlphaScr 0.0063
CC(C)(C)c1ccc2c(c1)N(CC(=O)NCCc1ccccc1)C(=O)CO2	CBX7 AlphaScr 0.407
Cc1cccc(OCC(O)Cn2c(=N)n(CCN3CCCCC3)c3ccccc32)c1 (stereo unspecified)	none
Cc1sc2nc(Cc3ccccc3)nc(Nc3cccc(C(F)(F)F)c3)c2c1C	none
COC(=O)c1ccc(C(=O)NCCc2c(C)[nH]c3ccc(OC)cc23)cc1	none
Cc1ccc(S(=O)(=O)Nc2ccc(-c3cn4ccccc4n3)cc2)c(C)c1	none
Cc1ccc2nc3c(c(N)c2c1)CCN3c1ccccc1	none
COc1ccc(-c2nc3cnccn3c2NC2CCCCC2)cc1	none
Cc1nc(Nc2cccc(C(F)(F)F)c2)c2c(C)c(C)sc2n1	CBX7 AlphaScr 0.45
CCN1CCN(C(=O)C2CCN(C(=O)c3cnn(-c4ccccc4)c3-n3cccc3)CC2)CC1	none
COc1ccccc1-c1nnc(NC(=O)c2ccc(S(=O)(=O)N3CCOCC3)cc2)o1	none
CCSc1oc(-c2ccccc2)nc1S(=O)(=O)c1ccc(Cl)cc1	none
CCc1nnc(NC(=O)c2ccc(S(=O)(=O)N3CCCCC3CC)cc2)o1 (stereo unspecified)	none
Cc1ccc(-c2[nH]c(-c3c[nH]c4ccccc34)nc2-c2ccccc2)cc1	CBX7 AlphaScr 0.38
CCOc1ccc(Nc2nc(-c3ccc(Cl)c(Cl)c3)cs2)cc1	none
O=C1CN(C(=O)c2ccc(F)cc2)C(c2ccc(F)cc2)c2cc(F)ccc2N1 (stereo unspecified)	none
COc1ccc(-c2nc(CS(=O)(=O)CC(=O)NCc3ccc(F)cc3)c(C)o2)cc1	none
CCOc1ccc(C(=O)Nc2ccc3oc(-c4cccc(C)c4)nc3c2)cc1	none
Fc1ccccc1-c1nc(Nc2ccc(Cl)cc2)c2ccccc2n1	none
O=C(NC1CCCCC1)C1c2ccccc2C(=O)N1Cc1ccc(F)cc1 (stereo unspecified)	none
Cc1ccc2nc(-c3ccc(NCc4cccnc4)cc3)sc2c1	none
CC(=O)Nc1ccc(NS(=O)(=O)c2ccc3[nH]cc(C(=O)O)c(=O)c3c2)cc1	none
CCc1ccc(OCc2nc(-c3ccccn3)no2)c(Br)c1	none
Cc1ccc2c(c1)Oc1cc([N+](=O)[O-])cc(Oc3cccc(Cl)c3Cl)c1C(=O)N2	CBX7 AlphaScr 0.2
COc1ccc(NC(CNS(=O)(=O)c2ccccc2)c2ccccc2)cc1 (stereo unspecified)	CBX7 AlphaScr 0.294
Cc1ccc(NC(=O)CCn2ccnc2C)cc1Cl	none
CCCOc1ccc(C(C)(O)CN2CCOCC2)cc1 (stereo unspecified)	none
O=C(Nc1nnc(-c2ccccc2)o1)c1ccc(Cl)c(Cl)c1	none
COc1ccc(NC(=O)c2oc3ccc(S(=O)(=O)N4CCCC4)cc3c2C)c(OC)c1	none
CC1CCN(c2oc(COc3ccc(Cl)cc3)nc2C#N)CC1	CBX7 AlphaScr 0.356
COc1ccc(C)cc1S(=O)(=O)NCCc1c(C)[nH]c2ccc(C)cc12	CBX7 AlphaScr 0.4
CCc1ccc(NC(=O)C2c3ccccc3C(=O)N3CCc4cc(OC)c(OC)cc4C23)cc1 (stereo unspecified)	none
CCOC(=O)c1oc2ccccc2c1NC(=O)c1ccc(S(=O)(=O)N(C)C2CCCCC2)cc1	none
O=C(NCc1ccccc1Cl)c1cc2c(s1)CSC2	none

Compound activity deposited in PubChem by Bradner/Qi Labs at DFCI.
